# Laboratory results from PubChem BioAssay (NCATS).
# Several values for one entry are separate records, joined by “and”; a condition that tells them apart may be missing. Equal values may be shown once. Results filed as inconclusive are left out. For part of these data: Entries with a potency or affinity are not part of this list. Activity calls are given as the source filed them.
# How the values were obtained:
# [1] = Ebola virus entry assay, green fluorescence channel
# [2] = Ebola virus entry assay, blue channel fluorescence
# [3] = qHTS Assay for Identifying Gametocytocidal Compounds (AID 743244); also: potency is read from the fitted curve at half-maximal effect;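 as to max response: % is scaled to controls: 0 for no effect and ±100 for the full control effect; actives lower the fluorescent signal which means gametocytes are killed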; conditions: P. falciparum 3D7 stage III-V gametocytes, alamarBlue, 72 h; max response: stronger effect = lower value
# Method in brief: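 Fluorescence at Ex 525/Em 598 nm, recorded 24 h after alamarBlue addition, reports residual metabolic activity of 3D7 gametocytes (stages III–V) following 72 h compound exposure at 37 °C, 5% CO2.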
# [4] = qHTS for compounds that reverse cellular toxicity of Amyloid beta (A-beta) peptide in yeast: LOPAC Validation Assay (AID 720559); conditions: yeast expressing A-beta; series mostly up to 46.1 µM;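 also: plate controls were DMSO for no effect and equimolar ferric chloride plus clioquinol rescue for full effect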
# Method in brief: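 Here, A-beta-toxic yeast grow with test compounds at 30 C for 48 hr before optical density at 600 nm is recorded; data are normalized against DMSO and the FeCl3-clioquinol control.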
# [5] = qHTS for Activators of Parkin Expression: LOPAC Validation Assay (FLuc Reporter) (AID 720573;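 also: 0% = DMSO and 100% = positive control compounds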); conditions: Cell line, PRKN promoter firefly luciferase reporter, vehicle wells = 0, positive control = 100%; series mostly up to 46.1 µM
# Method in brief: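 Readout is FLuc luminescence from neuronal reporter cells (Parkin promoter, FLuc plus NLuc) after 24 h compound exposure in dose response. Values normalized to neutral DMSO and positive-control compounds.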
# [6] = qHTS assay for small molecule agonists of the antioxidant response element (ARE) signaling pathway measured by Nrf2-dependant transcriptional activity (AID 720636; active = well fitted curve in the direction sought with a large enough effect in the repeat runs; an effect the other way counts as inactive or inconclusive;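 also: HepG2 cells with an ARE-driven luciferase reporter; % of control where 0% means no effect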); conditions: ARE-luc HepG2, Nrf2 luciferase reporter, 16 h; series mostly up to 92.4 µM
# Method in brief: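 Reporter gene assay, HepG2 ARE-luc: 16 hr compound, 37 C, 5% CO2; read-out luciferase luminescence.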
# [7] = qHTS assay for small molecule antagonists of the retinoid-related orphan receptor gamma (ROR-gamma) signaling pathway - cell viability counter screen (AID 720652; active = well fitted curve in the direction sought with a large enough effect in the repeat runs; an effect the other way counts as inactive or inconclusive;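 also: CHO reporter cells with doxycycline-induced ROR-gamma expression; compound exposure lasted 16 hr before ATP read; % is scaled to controls: 0 for no effect and ±100 for the full control effect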); conditions: RORgamma reporter cell line viability counter screen; series mostly up to 92.2 µM
# Method in brief: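 Steps: seed CHO cells bearing TET-inducible ROR and ROR response element-luciferase; rest 5 hr at 37 C; add compound, then doxycycline; incubate 16 hr; add CellTiter-Glo and read luminescence as ATP-based viability.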
# [8] = qHTS assay for small molecule agonists of the antioxidant response element (ARE) signaling pathway measured by Nrf2-dependant transcriptional activity - cell viability counter screen (AID 720653; active = well fitted curve in the direction sought with a large enough effect in the repeat runs; an effect the other way counts as inactive or inconclusive; also: % is scaled to controls: 0 for no effect and ±100 for the full control effect); conditions: ARE-bla HepG2 viability, CellTiter-Glo ATP luminescence, 16 h; max response: stronger effect = lower value
# Method in brief: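 ARE-bla HepG2 cells (2,000/well) rested 5 hrs at 37C/5% CO2, then exposed to compounds in DMSO for 16 hrs. Viability was read in the same wells as intracellular ATP by luminescence, 30 min at room temperature after reagent addition.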
# [9] = target: T1, Hexokinase-4 (Homo sapiens) + Glucokinase regulatory protein (Homo sapiens) (UniProt P35557+Q14397); assay: qHTS assay for inhibitors of recombinant human GCK-GKRP interaction: Diaphorase-coupled assay (AID 743205); conditions: G6PDH/diaphorase resorufin fluorescence; series mostly up to 57.5 µM
# T1 sequence (P35557 whole entry, looked up): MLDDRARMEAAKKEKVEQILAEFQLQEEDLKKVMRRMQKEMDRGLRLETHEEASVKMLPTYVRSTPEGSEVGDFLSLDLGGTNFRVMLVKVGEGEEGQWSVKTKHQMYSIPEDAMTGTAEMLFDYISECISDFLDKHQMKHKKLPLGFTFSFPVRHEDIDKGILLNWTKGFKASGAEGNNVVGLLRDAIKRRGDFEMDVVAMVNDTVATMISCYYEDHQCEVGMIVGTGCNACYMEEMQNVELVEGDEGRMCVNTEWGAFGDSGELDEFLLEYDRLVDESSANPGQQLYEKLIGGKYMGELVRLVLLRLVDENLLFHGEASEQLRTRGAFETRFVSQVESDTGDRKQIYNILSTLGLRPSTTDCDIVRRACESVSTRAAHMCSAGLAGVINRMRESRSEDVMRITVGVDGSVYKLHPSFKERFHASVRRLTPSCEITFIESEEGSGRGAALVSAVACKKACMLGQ
# T1 sequence (Q14397 whole entry, looked up): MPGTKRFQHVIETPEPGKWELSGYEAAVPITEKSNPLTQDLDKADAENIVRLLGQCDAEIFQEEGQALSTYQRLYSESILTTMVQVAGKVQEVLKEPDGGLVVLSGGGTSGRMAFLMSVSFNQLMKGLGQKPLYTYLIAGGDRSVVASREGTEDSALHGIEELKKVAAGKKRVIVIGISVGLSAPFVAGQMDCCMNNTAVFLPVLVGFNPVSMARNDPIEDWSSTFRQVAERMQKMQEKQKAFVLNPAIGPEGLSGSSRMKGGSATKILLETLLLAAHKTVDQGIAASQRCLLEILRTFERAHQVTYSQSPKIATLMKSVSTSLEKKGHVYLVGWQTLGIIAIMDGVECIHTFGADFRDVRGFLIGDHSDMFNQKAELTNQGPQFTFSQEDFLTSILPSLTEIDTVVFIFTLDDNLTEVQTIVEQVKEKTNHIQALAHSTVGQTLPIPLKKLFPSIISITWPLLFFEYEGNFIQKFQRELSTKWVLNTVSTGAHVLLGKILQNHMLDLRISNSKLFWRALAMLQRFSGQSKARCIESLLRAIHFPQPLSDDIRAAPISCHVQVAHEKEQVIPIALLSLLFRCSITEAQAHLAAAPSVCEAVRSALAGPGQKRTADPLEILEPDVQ
# Method in brief: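 Signal derives from resorufin generated by diaphorase, linked to GCK turnover of glucose (5 mM) and ATP (0.4 mM). Enzyme complex was added after a 20-minute compound preincubation and monitored for 30 minutes.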
# [10] = target: T1, Hexokinase-4 (Homo sapiens) + Glucokinase regulatory protein (Homo sapiens); assay: qHTS assay for inhibitors of recombinant human GCK-GKRP interaction: ADP-Glo assay (AID 743206); conditions: ADP-Glo luminescence, 60 min, 0% = vehicle-only wells with enzyme present; series mostly up to 76.9 µM;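 also: plate controls were DMSO plus enzyme for no effect and no enzyme for full effect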
# Method in brief: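 Pin-transferred compounds meet a 15 nM GST-GCK/15 nM FLAG-GKRP/2 uM S6P mix (dispense concentrations). ATP is then added to 0.4 mM final with 5 mM glucose, and the reaction runs 60 min at room temperature. ADP is quantified luminescently.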
# [11] = target: T1, Hexokinase-4 (Homo sapiens) + Glucokinase regulatory protein (Homo sapiens); assay: qHTS assay for inhibitors of recombinant human GCK-GKRP interaction: HTRF assay (AID 743207); conditions: recombinant GCK-GKRP HTRF binding, 60 min; series mostly up to 57.5 µM;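 also: 0% = DMSO with GCK present and -100% = DMSO wells lacking GCK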
# Method in brief: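 Titration screening format: recombinant GST-GCK and FLAG-GKRP at 5 nM, S6P at 2 uM, labelled anti-tag antibodies, 60 min at RT, dual-wavelength HTRF readout.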
# [12] = qHTS assay for cell viability of HEK293 cells (AID 743288); conditions: ATP luminescence (CellTiter-Glo), 18 h; max response: stronger effect = lower value; also: % is scaled to controls: 0 for no effect and ±100 for the full control effect; nearly all actives have a fitted effect of over 50% in size
# Method in brief: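 HEK293, 18 h, 37 C, ATP luminescence. Cells at 2,000/well were allowed at least 5 h to settle before dosing; CellTiter-Glo developed 30 min at RT.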
# [13] = qHTS assay for cell viability of the p53RE-bla HCT-116 cell line (AID 743292); conditions: p53RE-bla HCT-116 viability, ATP luminescence, 16 h; series mostly up to 95 µM; also: % is scaled to controls: 0 for no effect and ±100 for the full control effect; nearly all actives have a fitted effect of over 55% in size
# Method in brief: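 Readout: CellTiter-Glo luminescence after 30 min RT. Treatment: compounds in DMSO, 16 h, 37 C. Cells: CellSensor p53RE-bla HCT-116, 4,000/well, preincubated 5 h.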
# [14] = qHTS profiling of the MIPE4 collection as inhibitors of Plasmodium falciparum (3D7) proliferation (AID 743344; call rule not given here;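 also: scaled between DMSO vehicle wells and 0.29 µM artemisinin as full inhibition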); conditions: P. falciparum 3D7 in erythrocytes, SYBR Green DNA fluorescence, 72 h; at 28.5 µM (top of the series) unless noted
# Method in brief: (§1)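 Parasite DNA was quantified by SYBR Green I fluorescence (ex 485, em 535 nm) after overnight lysis in saponin/Triton buffer at room temperature. Cultures at 0.3% parasitemia and 2.5% hematocrit were first exposed to compound for 72 h at 37 C; signals were normalised to artemisinin (0.29 uM) and vehicle wells.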
# [15] = qHTS profiling of the MIPE4 collection as inhibitors of Plasmodium falciparum (DD2) proliferation (AID 743345; call rule not given here); conditions: P. falciparum Dd2 in erythrocytes, SYBR Green DNA, 72 h; at 28.5 µM (top of the series) unless noted
# Method in brief: as §1
# [16] = qHTS profiling of the MIPE4 collection as inhibitors of Plasmodium falciparum (DD2) proliferation (Rep 2) (AID 743346; call rule not given here); conditions: P. falciparum Dd2 in erythrocytes, SYBR Green DNA, 72 h; at 28.5 µM (top of the series) unless noted
# Method in brief: as §1
# [17] = qHTS profiling of the MIPE4 collection as inhibitors of Plasmodium falciparum (HB3) proliferation (AID 743347; call rule not given here;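 also: plate controls were DMSO vehicle wells for no effect and artemisinin wells for full effect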); conditions: P. falciparum HB3 in erythrocytes, SYBR Green DNA, 72 h; at 28.5 µM (top of the series) unless noted
# Method in brief: as §1
# For efficacy in this document: 0% is about no effect.
structure (smiles),measurement,setting,value
CNCCc1ccccn1,efficacy,[1],-10.7% (inactive)
same,outcome,[2],inactive
CCOC(=O)C1(c2ccccc2)CCN(CCC(C#N)(c2ccccc2)c2ccccc2)CC1,max response,[3],18.9% (inactive) and -7.07% (inactive)
same,efficacy,[1],-34.7% (inactive)
same,outcome,[2],inactive
CCCC(C)(COC(N)=O)COC(=O)NC(C)C (centres undefined),outcome,[4],inactive
same,outcome,[5],inactive
same,Potency,[6],inactive
same,Potency,[7],inactive
same,max response,[8],-3.52% (inactive) and -3.1% (inactive)
same,outcome,[9],inactive
same,outcome,[10],inactive
same,outcome,[11],inactive
same,max response,[3],10.4% (inactive) and -6.54% (inactive)
same,max response,[12],-8.51% (inactive) and -1.5% (inactive)
same,Potency,[13],inactive
same,"parasite growth, % of DMSO control",[14],93%
same,"parasite growth remaining, % of DMSO control (lower = more inhibition)",[15],91%
same,"parasite growth, % of control (lower = inhibition)",[16],119%
same,"growth, % of control",[17],100%
same,efficacy,[1],22.1% (inactive)
same,outcome,[2],inactive
NCC1(CC(=O)O)CCCCC1,outcome,[4],inactive
same,outcome,[5],inactive
same,outcome,[9],inactive
same,outcome,[10],inactive
same,outcome,[11],inactive
same,max response,[3],10.3% (inactive)
same,"parasite growth, % of DMSO control",[14],58.3%
same,"parasite growth remaining, % of DMSO control (lower = more inhibition)",[15],87.6%
same,"parasite growth, % of control (lower = inhibition)",[16],75.9%
same,"growth, % of control",[17],94.9%
same,efficacy,[1],-9.69% (inactive)
same,outcome,[2],inactive
CCN(C(C)=O)c1cccc(-c2ccnc3c(C#N)cnn23)c1,max response,[3],4.87% (inactive)
same,efficacy,[1],22.6% (inactive)
same,outcome,[2],inactive
O=C(O)C1(C(=O)O)CCC1.[NH2-].[NH2-].[Pt+2],efficacy,[1],-21.2% (inactive)
same,outcome,[2],inactive
CCN(CC)CCN1C(=O)CN=C(c2ccccc2F)c2cc(Cl)ccc21,max response,[3],9.52% (inactive)
same,efficacy,[1],47.1% (inactive)
same,outcome,[2],inactive
Cc1ccc(-n2[nH]c(C)c(N=Nc3cccc(-c4cccc(C(=O)O)c4)c3O)c2=O)cc1C,efficacy,[1],128% (inactive)
same,outcome,[2],inactive
CC[C@@H](CO)NC(=O)[C@@H]1C=C2c3cccc4c3c(cn4C)C[C@H]2N(C)C1,outcome,[4],inactive
same,outcome,[5],inactive
same,outcome,[10],inactive
same,outcome,[11],inactive
same,max response,[3],1.36% (inactive)
same,efficacy,[1],9.51% (inactive)
same,outcome,[2],inactive
COC1=CC(=O)C[C@@H](C)[C@]12Oc1c(Cl)c(OC)cc(OC)c1C2=O,efficacy,[1],30% (inactive)
same,outcome,[2],inactive
Cc1ccc(-c2nc3ccc(C)cn3c2CC(=O)N(C)C)cc1,max response,[3],7.35% (inactive)
same,efficacy,[1],-21.9% (inactive)
same,outcome,[2],inactive
CN(C)CCC=C1c2ccccc2CCc2ccccc21,Potency,[6],inactive
same,max response,[8],-15% (inactive)
same,Potency,[3],1.26 µM (active)
same,efficacy,[1],121% (inactive)
same,AC50,[2],11.2 µM (active)
CC1(C)O[C@@H]2[C@@H](CO[C@@]3(COS(N)(=O)=O)OC(C)(C)O[C@@H]23)O1,efficacy,[1],-13.6% (inactive)
same,outcome,[2],inactive
CCn1cc(C(=O)O)c(=O)c2cc(F)c(N3CCNCC3)cc21,"parasite growth, % of DMSO control",[14],48%
same,"parasite growth remaining, % of DMSO control (lower = more inhibition)",[15],60.2%
same,"parasite growth, % of control (lower = inhibition)",[16],42.3%
same,"growth, % of control",[17],82.1%
same,efficacy,[1],-31.6% (inactive)
same,outcome,[2],inactive
